Where a name gives a salt, the structure may show the parent alone.
system: replication-induced senescent mouse newborn dermal fibroblasts (NBF); assay: relative cell viability of senescent cells (fraction); higher = less killing of senescent cells; settings: 1 µM; 3 days
Procedure: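 Replication-induced senescent newborn mouse skin fibroblasts (NBFs) in 24-well plates were treated with a Selleck FDA-approved drug library at 1 µM for 3 days.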

Row | Structure (SMILES) | relative cell viability
1 | CC(C)CN(C[C@@H](O)[C@H](Cc1ccccc1)NC(=O)O[C@H]1CCOC1)S(=O)(=O)c1ccc(N)cc1 [Amprenavir] | 1.06
2 | Cn1cc(CNCC2CCN(c3ncc(C(=O)NO)cn3)CC2)c2ccccc21 | 0.757
3 | C[C@]12C=CC(=O)C=C1CC[C@@H]1[C@@H]2[C@@H](O)C[C@@]2(C)[C@H]1CC[C@]2(O)C(=O)CO [Prednisolone] | 1.01
4 | Cc1cccc(Nc2ccncc2S(=O)(=O)NC(=O)NC(C)C)c1 [Torsemide] | 0.965
5 | C=C1/C(=C\C=C2/CCC[C@]3(C)[C@@H]([C@H](C)CCCC(C)C)CC[C@@H]23)C[C@@H](O)C[C@@H]1O [Alfacalcidol] | 0.249
6 | NC(=O)NO [Hydroxyurea] | 0.967
7 | Oc1ccc(/C=C/c2cc(O)cc(O)c2)cc1 [Resveratrol] | 1.02
8 | CO[C@H]1/C=C/O[C@@]2(C)Oc3c(C)c(O)c4c(O)c(c(/C=N/N5CCN(C6CCCC6)CC5)c(O)c4c3C2=O)NC(=O)/C(C)=C\C=C\[C@H](C)[C@H](O)[C@@H](C)[C@@H](O)[C@@H](C)[C@H](OC(C)=O)[C@@H]1C [Rifapentine] | 0.659
9 | C#CCC(Cc1cnc2nc(N)nc(N)c2n1)c1ccc(C(=O)N[C@@H](CCC(=O)O)C(=O)O)cc1 (some centres undefined) [Pralatrexate] | 0.863
10 | CCCCCOC(=O)Nc1nc(=O)n([C@@H]2O[C@H](C)[C@@H](O)[C@H]2O)cc1F [Capecitabine] | 0.891
11 | CCC(C)(C)C(=O)O[C@H]1C[C@@H](C)C=C2C=C[C@H](C)[C@H](CC[C@@H]3C[C@@H](O)CC(=O)O3)[C@H]21 [Simvastatin] | 0.965
12 | Nc1ccc(S(N)(=O)=O)cc1 [Sulfanilamide] | 0.91
13 | C=C1/C(=C\C=C2/CCC[C@]3(C)[C@@H]([C@H](C)/C=C/[C@H](C)C(C)C)CC[C@@H]23)C[C@@H](O)C[C@@H]1O [Doxercalciferol] | 1.22
14 | Oc1ccc(OCc2ccccc2)cc1 [Monobenzone] | 0.981
15 | CC(=O)OCC[N+](C)(C)C [Acetylcholine Chloride] | 0.052
16 | COc1cc2nc(N(C)CCCNC(=O)C3CCCO3)nc(N)c2cc1OC (centres undefined) [Alfuzosin HCl] | 0.96
17 | CC(C)NCC(O)COc1ccc(COCCOC(C)C)cc1 (centres undefined) [Bisoprolol fumarate] | 0.929
18 | N=C(N)NC(=O)c1nc(Cl)c(N)nc1N [Amiloride HCl] | 0.768
19 | COC(=O)c1ccc2c(C(=Nc3ccc(N(C)C(=O)CN4CCN(C)CC4)cc3)c3ccccc3)c(O)[nH]c2c1 [Nintedanib (BIBF 1120)] | 1.01
20 | CNC(=C[N+](=O)[O-])NCCSCc1csc(CN(C)C)n1 [Nizatidine] | 0.956
21 | Cc1cn([C@H]2C=C[C@@H](CO)O2)c(=O)[nH]c1=O [Stavudine (d4T)] | 0.893
22 | Cc1cnc(NC(=O)C2=C(O)c3ccccc3S(=O)(=O)N2C)s1 [Meloxicam] | 1.17
23 | CCN(CC)CCNC(=O)c1c(C)[nH]c(/C=C2\C(=O)Nc3ccc(F)cc32)c1C [Sunitinib Malate] | 1.1
24 | CCCCC1C(=O)N(c2ccccc2)N(c2ccccc2)C1=O [Phenylbutazone] | 0.899
25 | C[C@H](NCc1ccc(OCc2cccc(F)c2)cc1)C(N)=O [Safinamide Mesylate] | 0.955
26 | CN/C(=N\CCSCc1nc[nH]c1C)NC#N [Cimetidine] | 1.01
27 | CC1(C)O[C@@H]2C[C@H]3[C@@H]4CCC5=CC(=O)C=C[C@]5(C)[C@@]4(F)[C@@H](O)C[C@]3(C)[C@]2(C(=O)CO)O1 [Triamcinolone Acetonide] | 1.02
28 | CS(=O)(=O)N1CCN(Cc2cc3nc(-c4cccc5[nH]ncc45)nc(N4CCOCC4)c3s2)CC1 [Pictilisib (GDC-0941)] | 0.681
29 | CN(C)CCc1c[nH]c2ccc(Cn3cncn3)cc12 [Rizatriptan Benzoate] | 1.09

— the supplement of paper PMC7184167
